# Measured values reported in the supplement of paper PMC11624193, “Coupling cellular drug-target engagement to downstream pharmacology with CeTEAM” (Nature Communications, 2024).
# Structures can show the parent of a compound that is named as a salt. Unmarked numbers belong to inactive results.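 How the source made its calls: active = log2 fold change beyond 2 SD from the library mean after excluding viability outliers; inactive = within 2 SD.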
# Biological target: PARP1 L713F-nLuc biosensor (HCT116) (UniProt P09874)
# Sequence (P09874 whole entry L713F, looked up): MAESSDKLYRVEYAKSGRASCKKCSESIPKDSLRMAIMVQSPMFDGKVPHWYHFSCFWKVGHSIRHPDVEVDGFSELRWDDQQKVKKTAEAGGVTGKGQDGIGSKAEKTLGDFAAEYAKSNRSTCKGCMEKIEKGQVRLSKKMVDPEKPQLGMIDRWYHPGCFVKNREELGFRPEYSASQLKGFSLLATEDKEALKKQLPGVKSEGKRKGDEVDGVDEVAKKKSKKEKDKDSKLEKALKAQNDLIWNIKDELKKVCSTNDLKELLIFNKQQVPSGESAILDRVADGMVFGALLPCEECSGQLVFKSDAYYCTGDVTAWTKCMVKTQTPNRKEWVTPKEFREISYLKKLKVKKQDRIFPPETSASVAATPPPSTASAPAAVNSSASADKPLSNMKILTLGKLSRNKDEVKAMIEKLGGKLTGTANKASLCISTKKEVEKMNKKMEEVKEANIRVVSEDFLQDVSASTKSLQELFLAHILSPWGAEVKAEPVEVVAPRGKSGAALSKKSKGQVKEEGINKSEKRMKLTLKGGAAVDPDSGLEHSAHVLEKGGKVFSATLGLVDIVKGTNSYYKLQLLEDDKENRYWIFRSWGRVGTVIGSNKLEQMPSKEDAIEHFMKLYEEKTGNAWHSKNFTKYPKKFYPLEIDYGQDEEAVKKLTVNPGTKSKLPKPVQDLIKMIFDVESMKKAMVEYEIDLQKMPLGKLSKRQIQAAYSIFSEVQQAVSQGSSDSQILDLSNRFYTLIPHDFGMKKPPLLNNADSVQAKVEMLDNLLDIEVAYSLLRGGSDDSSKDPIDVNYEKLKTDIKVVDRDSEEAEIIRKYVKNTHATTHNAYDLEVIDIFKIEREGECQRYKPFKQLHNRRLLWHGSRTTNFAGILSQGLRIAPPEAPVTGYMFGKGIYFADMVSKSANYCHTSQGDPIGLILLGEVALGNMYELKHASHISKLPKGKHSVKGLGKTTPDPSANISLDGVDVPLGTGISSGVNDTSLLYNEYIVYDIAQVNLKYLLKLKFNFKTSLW
# Experiment: PARP1 L713F-nLuc/akaLuc ratio relative to DMSO control (biosensor stabilization) (fold change); higher = more PARP1 biosensor stabilization (target engagement / stabilizer), active = hit call of the paper
# Details: stock concentration (mM; final µM = stock mM x 1): 10; 24 h
row,Compound,PARP1 L713F-nLuc/akaLuc ratio
1,CN1CCN(c2ccc3nc(-c4ccc5nc(-c6cccc(OCCCC(=O)NCCCN=[N+]=[N-])c6)[nH]c5c4)[nH]c3c2)CC1 [Targapremir-210],1.46
2,Cc1cc(F)c(C(=O)Nc2cccc(-c3nncn3C(C)C)n2)cc1-n1cnc(C2CC2)c1 [Selonsertib (GS-4997)],0.908
3,CC(=O)N(O)CCCCCNC(=O)CCC(=O)N(O)CCCCCNC(=O)CCC(=O)N(O)CCCCCN [Deferoxamine mesylate],0.984
4,CNC(=O)CN1CCC(Oc2cc3c(Nc4cccc(Cl)c4F)ncnc3cc2OC)CC1 [Sapitinib (AZD8931)],0.797
5,CCCCCCCCc1ccc(CCC(N)(CO)CO)cc1 [Fingolimod (FTY720) HCl],0.577
6,O=C(Nc1cccc(Nc2nccc(Nc3cccc(C(F)(F)F)c3)n2)c1)C1CC1 [Aurora kinase inhibitor-3],1.49
7,Cn1cnc2c(F)c(Nc3ccc(Br)cc3F)c(C(=O)NOCCO)cc21,0.546
